Bioassay records (PubChem BioAssay)
The list is not random: actives were taken first. Their share in the collection is about 1.9%.
DSG3 Ab inh: blocks pemphigus antibody binding to human desmoglein-3 | binding (percent of control), % at 10 µM | AID 588358 | P32926 | DSG3-coupled beads, scFv-anti-DSG3-GFP binding, flow cytometry; active compounds read low | actives 0.48% (n = 310,000);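 active means binding more than 3 SD below its plate's average and above zero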;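 further: hits lower antibody fragment binding to DSG3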
Target sequence (P32926 whole entry, looked up, the tested form may be a part): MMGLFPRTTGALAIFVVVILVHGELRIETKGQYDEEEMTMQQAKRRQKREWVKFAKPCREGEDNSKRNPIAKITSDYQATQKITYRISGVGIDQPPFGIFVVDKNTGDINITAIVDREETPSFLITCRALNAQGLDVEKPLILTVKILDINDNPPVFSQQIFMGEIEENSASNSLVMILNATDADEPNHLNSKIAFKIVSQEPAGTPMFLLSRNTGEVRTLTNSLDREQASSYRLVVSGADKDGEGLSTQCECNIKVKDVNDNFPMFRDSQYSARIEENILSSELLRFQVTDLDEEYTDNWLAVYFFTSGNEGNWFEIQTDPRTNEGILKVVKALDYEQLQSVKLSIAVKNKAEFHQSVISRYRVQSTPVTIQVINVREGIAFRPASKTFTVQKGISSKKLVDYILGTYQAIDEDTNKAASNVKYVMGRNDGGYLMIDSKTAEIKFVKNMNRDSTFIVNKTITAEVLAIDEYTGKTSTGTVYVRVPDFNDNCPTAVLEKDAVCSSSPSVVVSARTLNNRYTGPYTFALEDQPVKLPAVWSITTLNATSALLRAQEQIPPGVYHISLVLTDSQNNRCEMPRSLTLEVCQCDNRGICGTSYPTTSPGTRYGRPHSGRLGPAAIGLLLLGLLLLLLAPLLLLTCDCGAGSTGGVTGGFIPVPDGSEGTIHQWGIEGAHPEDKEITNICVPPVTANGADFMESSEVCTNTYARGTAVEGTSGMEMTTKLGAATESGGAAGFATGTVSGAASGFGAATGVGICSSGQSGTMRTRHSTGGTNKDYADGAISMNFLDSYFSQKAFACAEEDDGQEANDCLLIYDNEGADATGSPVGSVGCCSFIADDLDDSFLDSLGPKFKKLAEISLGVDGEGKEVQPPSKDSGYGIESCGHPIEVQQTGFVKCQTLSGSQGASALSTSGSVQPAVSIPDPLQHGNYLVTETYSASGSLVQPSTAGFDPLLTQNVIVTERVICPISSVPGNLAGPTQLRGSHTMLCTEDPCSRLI
NSD2 HMT inh: inhibitors of human histone methyltransferase NSD2; NSD2 peptide methylation, AlphaScreen, 120 min; inhibition, % at 12.5 µM; actives 0.54% (n = 310,000); AID 743445
Vif inh: blocks HIV Vif function; AID 602346; HEK293T cells, Vif self-association by quenched fluorescence, imaging, 24 h; inhibition, % at 7.49 µM; actives 0.35% (n = 340,000); in the data active means inhibition above about 50%, passing the limit was not always enough
N-glyco inh: blocks N-linked glycosylation in D54 reporter cells. D54 ERlucT glycosylation luciferase reporter, 24 h; percent of 100 nM tunicamycin response. reporter increase, % at 12.5 µM. actives 0.23% (n = 360,000);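 active means mean luciferase reporter signal, scaled so untreated is 0 and the glycosylation-blocking control 100, at or above a set limit in every replicate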;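 further: luciferase carries N-glycosylation sites so blocking glycosylation raises the light; 0% = median of neutral control wells and 100% = median of 100 nM tunicamycin wells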
CaV13 ICDI inh: Primary screen for inhibitors of IQ motif and Ca2+-dependent inactivation inhibitor domain binding in CACNA1D, Förster resonance energy transfer in living cells, …. HEK cells, CFP/YFP FRET ICDI-IQ, plate reader, 10 min; percent FRET-ratio fall versus neutral wells. inhibition, % at 12.3 µM. actives 0.098% (n = 340,000);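 active means mean replicate inhibition of at least 30% and at least 1% of replicates passing that level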;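 further: 0% = median of the neutral control wells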
ATG4B inh: blocks human ATG4B protease cleavage of LC3 substrate | ATG4B cleavage of LC3-PLA2, NBD-HPC fluorescence, 1 h | inhibition, % at 8.33 µM | actives 0.51% (n = 340,000); in the data active means inhibition above about 40%
ATG4B conf: confirmation of human ATG4B inhibitors. actives 92% (n = 320). ATG4B protease fluorescent substrate cleavage assay. AID 504757. shares compounds with ATG4B inh. inhibition, % at 8.33 µM; in the data active means inhibition above about 39%
PLA2 counter: counter-screen for ATG4B inhibitors: human phospholipase A2; shares compounds with ATG4B inh; purified PLA2, NBD-C6-HPC fluorescence, 45 min; inhibition, % at 8.33 µM; actives 66% (n = 1,600)
* = called active by the depositor; . = no result shown. Unless noted, no stated cut-off is given here; in the data, active means inhibition above about 50%; inactive means the rest.

SMILES	DSG3 Ab inh	NSD2 HMT inh	Vif inh	N-glyco inh	CaV13 ICDI inh	ATG4B inh	PLA2 counter	others
N#Cc1c(NC(=O)C2CC(c3c(F)cccc3Cl)=NO2)sc2c1CCC2 (stereo not drawn)	102	-2	3	-1	-7	59*	53*
O=c1c2ccccc2nc(SCc2cn3ccsc3n2)n1-c1ccc(F)cc1	106	7	2	1	.	75*	71*
COc1ccc(NC(=O)CCCOc2ccc(C)cc2)cc1S(=O)(=O)N1CCCCC1	100	-1	-18	-2	-7	.	.
CC1(C)Cc2c(sc(NC(=S)NC(=O)c3ccccc3)c2C(=O)O)CO1	84	3	2	3	-1	41*	32	ATG4B conf=74*
COc1cc2c(cc1OC)C(c1cccc([N+](=O)[O-])c1)N(C(=O)c1ccc(F)cc1)CC2 (stereo not drawn)	101	.	21	4	.	-8	.
Oc1ccc2ccccc2c1CNc1cnc2ccccc2c1	103	-4	-1	2	-5	-13	.
Cc1sc2nc(C3CC3)nc(N3CCN(C(=O)c4ccc(F)cc4)CC3)c2c1C	98	-1	-15	-2	-7	62*	78*
COc1ccc(C=O)cc1CN1CCCN(Cc2ccccc2F)S1(=O)=O	94	-1	-1	-5	-19	53*	56*
O=S(=O)(Nc1nc(-c2sccc2Cl)cs1)c1cc(Cl)ccc1Cl	112	.	-2	3	.	88*	77*
COc1ccc(Cl)cc1C(=O)NC(=S)Nc1cc(-c2nc3ccccc3[nH]2)ccc1C	99	-4	-10	-2	-1	66*	79*
O=[N+]([O-])c1ccc(OCc2cnc(Cl)s2)cc1	101	5	3	1	-6	-7	.
CCn1cc(C(=O)OCc2cccc(Br)c2)c(=O)c2ccc(C)nc21	100	40	-4	6	-6	46*	53*
CCOC(=O)C1=C(c2ccccc2)NC(SCC(=O)Nc2ccccc2C)=C(C#N)C1c1ccco1 (stereo not drawn)	.	-1	-11	-3	-4	66*	72*
Oc1ccccc1CN(Cc1ccco1)CC(O)COCc1ccc(Cl)cc1 (stereo not drawn)	102	-2	0	-4	-4	40*	28
O=C(NCc1ccc(Cl)cc1)c1cc([N+](=O)[O-])ccc1Cl	95	-2	2	10	-19	-2	.
COc1ccc(/C=N/NC(=O)c2ccc(Cn3cc([N+](=O)[O-])cn3)o2)c(OC)c1C	96	-1	1	2	-1	11	.
Cc1cc(C(=O)N2CCCC(C(=O)c3ccc(Oc4ccccc4)cc3)C2)n[nH]1 (stereo not drawn)	99	2	-5	-7	-15	46*	39	ATG4B conf=62*
CCOC(=O)c1c2c(n(C)c1C)C(=O)C(=O)c1ccc(Br)cc1-2	102	.	16	-21	-4	-11	.
CC(C)Oc1ccc(F)cc1-c1cc(C(=O)Nc2ccccc2)[nH]n1	.	1	0	-1	-10	.	.
Cc1c(Cl)cccc1NC(=S)NCc1cccn1C	104	0	1	1	-5	47*	66*
COc1ccc(OC(=O)N2C/C(=C/c3ccccc3)C(=O)/C(=C\c3ccccc3)C2)cc1	94	0	26	18	-6	-2	.
Cn1c(-c2c(N)n(CCCc3ccccc3)c3nc4ccccc4nc23)nc2ccccc21	96	-5	-3	-5	-7	42*	52*
CCNc1ccc(C(=O)OCC(=O)N(Cc2ccccc2)C(C)(C)C)cc1[N+](=O)[O-]	82	2	0	-4	-3	43*	10
Cc1cccc2nc(-c3cccnc3)c(Nc3ccccc3)n12	99	1	-3	-3	-2	-5	.
Cc1c(Cl)cccc1NC(=O)Nc1cc(C(C)(C)C)on1	110	1	-6	-6	-3	78*	84*
SMILES	DSG3 Ab inh	NSD2 HMT inh	Vif inh	N-glyco inh	CaV13 ICDI inh	ATG4B inh	PLA2 counter	others
CCOC(=O)C1=C(c2ccccc2)NC(N)=NC1c1ccc(OCc2ccc(C(=O)OC)cc2)cc1 (stereo not drawn)	109	6	-8	-1	-4	46*	53*
Cc1cccc(N2CCN(C(=O)C3CCN(c4ncnc5c4nc4n5CCCCC4)CC3)CC2C)c1 (stereo not drawn)	100	9	-7	-6	-12	47*	40	ATG4B conf=63*
FC(F)Sc1ccc(NC(=S)NCc2ccccc2)cc1	92	-3	-12	-4	-10	44*	60*
CCC(CC)C1=NN2C(=N)/C(=C\c3cc(C)n(-c4cccc(C)c4)c3C)C(=O)N=C2S1	72*	5	4	-1	-3	59*	9	ATG4B conf=48*
CO/N=C\CC(=O)Nc1ccc(Cl)cc1Cl	81	4	2	18	6	-3	.
Cc1ccc(O)c(-c2cc(-c3ccccc3[N+](=O)[O-])[nH]n2)c1	102	3	-1	3	-10	73*	67*
O=C1SCCc2c1n(Cc1ccccc1)c1ccccc21	102	2	1	-2	.	1	.
COc1cccc(-c2cc(C(F)(F)F)nc(-n3cncn3)n2)c1	98	6	2	0	-3	-8	.
c1ccc(-c2nc(N3CCCCCC3)c3ccccc3n2)nc1	116	44	-9	-3	-4	14	.
Cc1ccc(N2CC(O)=C(c3nc4ccccc4c(=O)[nH]3)C2=N)cc1C	108	-2	3	2	-3	46*	38
CCOC(=O)CC(NC(=O)c1ccco1)c1ccc(OC)cc1 (stereo not drawn)	.	1	-1	-1	-5	-1	.
Cc1ccc(O)c(-c2cc(-c3ccccc3C)[nH]n2)c1	104	0	2	0	-4	55*	62*
CCOc1ccc(NC(=O)C(CC)NC(=O)c2ccccc2CO)cc1 (stereo not drawn)	94	-1	2	-1	-1	-4	.
Cc1ccc(Nc2ccc(C(N)=O)cc2[N+](=O)[O-])cc1C	101	-2	-4	-4	-17	65*	65*
O=C(NNC(=O)c1ccc[nH]1)Nc1cccc(C(F)(F)F)c1	106	1	-3	1	-3	2	.
N#C/C(=C\c1ccc(OC(=O)c2ccc(Br)s2)cc1)c1nc2ccccc2[nH]1	96	.	-6	5	-6	5	.
